The campaign covered roughly 3,400 compounds. About 840 (25%) were called active. Not shown: some 11% with an inconclusive outcome. A selection follows. Entries with a potency or affinity are not part of this list. A number with no mark means an inactive call.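 Rule for the calls: active = fitted half-maximal concentration of signal decrease at or below twice the sample's top tested concentration; inconclusive = flat curve between -70 and -30 percent, or poor fit; inactive = flat within 30 percent, signal rise, or potency above limit.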
assay: T. gondii growth inhibition with IFN-gamma, dose response, cell-based, ME49Luc, HeLa, luciferase, 72 h (AID 1259418); conditions: T. gondii ME49Luc in IFN-y HeLa, hits give low values, -100% = high-dose IFN-γ control wells; at 19.5 µM unless noted

Structure (SMILES)	max activity
COc1ccc(CNC(=O)CCC2N=C3c4ccccc4N=C(SCc4ccccc4Cl)N3C2=O)cc1 (stereo not given)	-10.1% [at 0.16 µM]
Cc1nc(OCC(=O)Nc2cc(Cl)ccc2C)c2ccccc2n1	25.9% [at 0.16 µM]
CCOC(=O)C1CCCN(c2nc(-c3ccc(OC)cc3)nc3ccccc23)C1 (stereo not given)	-19.8% [at 0.16 µM]
O=C(CC1N=C2c3ccccc3N=C(SCc3ccccc3F)N2C1=O)NCc1ccccc1 (stereo not given)	8.54% [at 0.16 µM]
N#CCSC1=Nc2ccccc2C2=NC(CCC(=O)NCc3cccs3)C(=O)N12 (stereo not given)	19.3% [at 1.35 µM]
CCOC(=O)CSC1=Nc2ccccc2C2=NC(CC(=O)NCc3cccs3)C(=O)N12 (stereo not given)	29.5%
O=C(CC1N=C2c3ccccc3N=C(SCc3ccccc3F)N2C1=O)NCc1ccc(F)cc1 (stereo not given)	15.6% [at 0.68 µM]
Cc1ccc(-c2coc(-c3ccc(NC(=O)NCCc4ccccc4)cc3)n2)cc1	19.3% [at 2.6 µM]
Clc1ccc(-c2nc(NC3CCCCC3)c3ccccc3n2)cc1	16.4%
Clc1ccc(-c2nc(NC3CCCCCC3)c3ccccc3n2)cc1	14.3% [at 10 µM]
COc1ccc(-c2nc(NC3CCCCCC3)c3ccccc3n2)cc1	19.2% [at 0.16 µM]
COc1ccc(-c2nc(Nc3ccccc3F)c3ccccc3n2)cc1	11.7%
COc1ccc(-c2nc(NC3CCCCC3)c3ccccc3n2)cc1	-27.2% [at 5 µM]
COc1ccc(-c2nc(Nc3cc(OC)cc(OC)c3)c3ccccc3n2)cc1	19% [at 5 µM]
COc1ccc(-c2nc(Nc3ccc(Cl)cc3C)c3ccccc3n2)cc1	-19.8% [at 10 µM]
Cc1cnc(N2CC[C@H]3CN(CC(=O)N(C)C)S(=O)(=O)[C@@H]3CC2)nc1	21.5%
O=C(CCc1ccc2nc(-c3ccccc3)[nH]c2c1)N1CCC(N2CCCCC2)CC1	57.7%
c1ccc(-n2ncc3c(NC4CCCCCCCCCCC4)ncnc32)cc1	53.5% [at 10 µM]
Cc1nc(-c2ccc(F)cc2)sc1-c1ccc(SCCN2CCCCC2)nn1	10.2% [at 0.16 µM]
Cc1ccc(Cn2c(=O)c3nn(C)cc3n3c(=O)n(Cc4nc(-c5cccc(C)c5)oc4C)nc23)cc1	8.72% [at 10 µM]
COc1ccc(-c2nc(N3CCN(c4cc(C)ccc4C)CC3)c3ccccc3n2)cc1	11.7% [at 0.68 µM]
Cc1ccc(CSC2=Nc3ccccc3C3=NC(CC(=O)NC4CCCCC4)C(=O)N23)cc1 (stereo not given)	39.6%
O=C(CCC1N=C2c3ccccc3N=C(SCc3ccccc3F)N2C1=O)NC1CCCCC1 (stereo not given)	96.1%
O=C(CC1N=C2c3ccccc3N=C(SCc3cccc(Cl)c3)N2C1=O)NC1CCCCC1 (stereo not given)	-15.8% [at 0.16 µM]
O=C(CC1N=C2c3ccccc3N=C(SCc3ccccc3Cl)N2C1=O)NC1CCCCC1 (stereo not given)	14%

Structure (SMILES)	max activity
Cc1cccc(C(=O)N2CCC3(CC2)Nc2ccc(Cl)cc2-n2cccc23)c1	5.23%
COc1ccc(OC)c(NC(=O)Nc2ccc(-c3nc(-c4ccccc4)co3)cc2)c1	13.4% [at 0.68 µM]
COc1ccc(-c2nc(Nc3cccc(C(F)(F)F)c3)c3ccccc3n2)cc1	-7.84% [at 5 µM]
N#C[C@@H]1[C@@H](c2ccc(-c3cccnc3)cc2)[C@H](CO)N1C(=O)Nc1ccc(F)cc1	48.3% [at 10 µM]
CCOc1cccc(-c2noc(-c3nnn(Cc4nc(-c5ccc(C)cc5)oc4C)c3C)n2)c1	-11.7% [at 0.68 µM]
CN1C(=O)CCc2cc(NC(=O)c3cnccn3)ccc21	158% [at 10 µM]
COc1ccc(-c2nc(Nc3cc(Cl)ccc3OC)c3ccccc3n2)cc1	12.5% [at 0.68 µM]
Cc1ccc2c(c1)cc(S(=O)(=O)c1ccccc1)c(=O)n2CC(=O)NCC1CCCO1 (stereo not given)	-10.7% [at 10 µM]
CCOc1ccccc1NC(=O)N1CCN(Cc2nc(-c3ccc(C)cc3)oc2C)CC1	-15.8%
COc1ccc(OC)c(CNc2nc(-c3ccc(Cl)cc3)nc3ccccc23)c1	14.3%
N#C[C@H]1[C@@H](c2ccc(-c3cccc(F)c3)cc2)[C@@H](CO)N1C(=O)NC1CCCC1	14.8% [at 2.6 µM]
N#C[C@@H]1[C@@H](c2ccc(-c3cccc(F)c3)cc2)[C@H](CO)N1C(=O)NC1CCCC1	20.3% [at 10 µM]
Cc1nc(-c2ccc(F)cc2)sc1-c1ccc(SCc2ccccc2)nn1	20.5% [at 10 µM]
COc1ccc(-c2nc(N3CCN(c4cc(Cl)ccc4C)CC3)c3ccccc3n2)cc1	23.2% [at 1.35 µM]
Cc1ccccc1-c1nc(CN2CCN(C(=O)NC3CCCCC3)CC2)c(C)o1	-12% [at 0.35 µM]
Cc1cccc(-c2nc(Cn3nnc(-c4nc(-c5ccc(C(F)(F)F)cc5)no4)c3C)c(C)o2)c1	-7.24% [at 0.16 µM]
Cc1ccc(C)c(N2CCN(c3nc(-c4ccc(Cl)cc4)nc4ccccc34)CC2)c1	16.9%
Cc1ccc(S(=O)(=O)N2CCC3(CC2)NCCN=C3NCc2ccc3c(c2)OCO3)c(C)c1	-18.3%
O=S(=O)(c1ccc2c(c1)CCCC2)N1CCC2(CC1)NCCN=C2NCc1ccc2c(c1)OCO2	10.2%
CC(C)Cc1ccc(S(=O)(=O)N2CCC3(CC2)NCCN=C3NCc2ccc3c(c2)OCO3)cc1	12.4% [at 10 µM]
COc1ccccc1NC(=O)COc1nc(C)nc2ccccc12	14.7%
COc1ccc(S(=O)(=O)N2CCC[C@@H]2C(=O)NCCc2csc(C)n2)cc1OC	10.7% [at 10 µM]
O=C(Cc1ccccc1)N1CCC2(CC1)CC(N1CCCC1)CO2 (stereo not given)	17.6% [at 2.6 µM]
CC(C)CCNC(=O)Cn1c(=O)c(S(=O)(=O)c2ccccc2)cc2ccccc21	-14% [at 0.16 µM]
COc1cccc(CCC(=O)Nc2ccc3c(c2)CCC(=O)N3C)c1	3.19%

Structure (SMILES)	max activity
CN1C(=O)CCc2cc(NC(=O)c3cccc(C(F)(F)F)c3)ccc21	6.55% [at 0.68 µM]
COc1ccc(CC(=O)Nc2ccc3c(c2)CCC(=O)N3C)cc1Cl	7.75% [at 10 µM]
CN1C(=O)CCc2cc(NC(=O)Cc3c(F)cccc3Cl)ccc21	-7.19% [at 5 µM]
CN1C(=O)CCc2cc(NC(=O)C3CC3)ccc21	-5.59% [at 0.16 µM]
CCN1C(=O)CCc2cc(NC(=O)Cc3ccc(Cl)cc3)ccc21	8.3% [at 2.6 µM]
COCC(=O)Nc1ccc2c(c1)CCC(=O)N2C	6.56% [at 0.16 µM]
CCN1C(=O)CCc2cc(NC(=O)Cc3ccc(OC)cc3)ccc21	7.03% [at 2.6 µM]
COc1cc(OC)c(NC(=O)Nc2ccc(-c3nc(-c4ccccc4)co3)cc2)cc1Cl	24.2%
CCOC(=O)CSc1nc(NCCc2ccc(OC)c(OC)c2)c2ccccc2n1	24.2% [at 0.68 µM]
Cc1ccc(-c2nc(CN3CCN(C(=O)Nc4ccccc4C(F)(F)F)CC3)c(C)o2)cc1	15.9% [at 0.16 µM]
O=C(Nc1ccc(-c2nc(-c3ccccc3)co2)cc1)c1ccc2c(c1)OCO2	22.1% [at 0.35 µM]
COc1ccc(OC)c(NC(=O)Nc2ccc(-c3nc(-c4ccc(C)cc4C)co3)cc2)c1	12.1% [at 0.35 µM]
COc1cccc(-c2nc3c(s2)CN(C(=O)Nc2ccc(Br)cc2)CC3)c1	6.77%
Cc1ccc(-c2nc(Cn3nnc(-c4nc(-c5ccc(OCC(C)C)cc5)no4)c3C)c(C)o2)cc1	21.2% [at 0.16 µM]
CCOC(=O)C1CCN(S(=O)(=O)c2cc(-c3nc(C(C)(C)C)cs3)cs2)CC1	7.71% [at 0.68 µM]
CN1C(=O)CCc2cc(NC(=O)c3ccsc3)ccc21	74.1% [at 10 µM]
CN1C(=O)CCc2cc(NC(=O)c3ccncc3)ccc21	-16.2% [at 2.6 µM]
Cc1ccc(-c2coc(-c3ccc(NC(=O)c4ccc(Br)o4)cc3)n2)cc1	38% [at 2.6 µM]
O=C(Nc1ccc(-c2nc(-c3ccccc3)co2)cc1)Nc1cccc(F)c1	13.5%
Cc1nc(-c2ccc(F)cc2)sc1-c1ccc(SCCN2CCCCCC2)nn1	9.96%
COc1ccc(-c2ccc(OCCNC(=O)c3sc(-c4ccccc4)nc3C)nn2)cc1	13.2% [at 0.16 µM]
COc1ccc(CC(=O)Nc2ccc(-c3nc(-c4ccc(C)cc4)co3)cc2)cc1	16.4% [at 0.35 µM]
O[C@H](CNC[C@@H](O)[C@H]1CCc2cc(F)ccc2O1)[C@@H]1CCc2cc(F)ccc2O1	-7.92% [at 0.3 µM]
CNc1ncc(CN(C)C(=O)c2csc(C)n2)cn1	20.8%
Cc1ccc2c(c1)cc(S(=O)(=O)c1ccccc1)c(=O)n2CC(=O)NCc1ccccc1Cl	7.82% [at 0.68 µM]

— PubChem BioAssay AID1259418 (Broad Institute, 2018)
